Experimental data as given in PubChem BioAssay AID2284363 (EPA ToxCast).
The source made the active and inactive calls. Rule for the calls: active = hit-call score of the fitted dose curve at least 0.9, where 1 is the maximum; inactive = score below 0.9.

The compounds below were run against Nuclear factor erythroid 2-related factor 2 (Homo sapiens) (UniProt Q16236) (assay: ERF_US_NR_hNFE2L2: Eurofins (ERF) Cell Based Nuclear Translocation LeadHunter Assay for human Transcription Factor Keap1-Nrf2 Agonism).
Chain of Nuclear factor erythroid 2-related factor 2 (Homo sapiens) (Q16236 whole entry, looked up, the tested form may be a part): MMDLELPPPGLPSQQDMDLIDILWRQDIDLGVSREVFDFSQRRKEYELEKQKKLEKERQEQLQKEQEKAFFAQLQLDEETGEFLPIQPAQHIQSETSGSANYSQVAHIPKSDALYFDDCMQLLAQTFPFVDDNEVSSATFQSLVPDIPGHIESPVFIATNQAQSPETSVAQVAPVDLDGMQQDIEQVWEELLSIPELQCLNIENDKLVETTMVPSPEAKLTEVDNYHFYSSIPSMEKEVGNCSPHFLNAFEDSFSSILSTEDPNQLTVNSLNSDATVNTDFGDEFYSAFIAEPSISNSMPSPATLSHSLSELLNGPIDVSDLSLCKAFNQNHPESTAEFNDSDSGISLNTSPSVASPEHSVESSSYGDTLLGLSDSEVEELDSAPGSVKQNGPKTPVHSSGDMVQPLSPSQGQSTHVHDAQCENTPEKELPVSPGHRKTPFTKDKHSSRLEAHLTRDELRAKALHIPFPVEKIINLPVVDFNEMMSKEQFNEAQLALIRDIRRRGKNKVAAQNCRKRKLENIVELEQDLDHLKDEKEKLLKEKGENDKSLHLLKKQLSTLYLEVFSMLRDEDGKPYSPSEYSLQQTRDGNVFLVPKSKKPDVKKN
Procedure: ERF_US_NR_hNFE2L2 is a cell-based, single-readout assay that uses extracted gene-proteins in a cell-line assay. Measurements were taken 6 hours after chemical dosing in a 384-well plate. See Keap1-Nrf2 Human Transcription Factor Cell Based Agonist Nuclear Translocation Assay, DiscoverX.ERF_US_NR_hNFE2L2 is an assay component calculated from the ERF_US_NR_hNFE2L2 assay. It is designed to measure protein fragment complementation using a type of binding reporter as detected by chemiluminescence with fluorimetry technology.Data from the assay component ERF_US_NR_hNFE2L2 was analyzed at the assay endpoint, ERF_US_NR_hNFE2L2, in the positive analysis fitting direction relative to DMSO as the negative control and baseline of activity. Using a type of binding reporter, gain-of-signal activity can be used to understand changes in binding as they relate to gene NFE2L2. To generalize the intended target to other relatable targets, this assay endpoint is annotated to the dna binding intended target family, where the subfamily is basic leucine zipper.
Cells were seeded in a total volume of 20 uL into white walled, 384-well microplates and incubated at 37C overnight prior to testing.For agonist determination, cells were incubated with sample to induce response. Intermediate dilution of sample stocks was performed to generate 5X sample in assay buffer. 5 uL of 5X sample was added to cells and incubated at room temperature for 6 hours. Final assay vehicle concentration was 1%. The results are expressed as a percent efficacy relative to the maximum response of the control ligand.
For `O=C(O)C(F)(F)C(F)(F)C(F)(F)C(F)(F)C(F)(F)C(F)(F)C(F)(F)C(F)(F)Cl`, the outcome was “inactive”. For `O=C(O)CCC(F)(F)C(F)(F)C(F)(F)C(F)(F)C(F)(F)F`, the outcome was “inactive”. `OCCC(F)(F)C(F)(F)C(F)(F)C(F)(F)C(F)(F)C(F)(F)C(F)(F)C(F)(F)F` was tested, and the AC50 was 1.94 µM (active). In the case of `O=C(O)C(F)(F)C(F)(F)C(F)(F)F`, the outcome was “inactive”.
